From PubChem BioAssay (NCATS)
Results filed as inconclusive are left out. Calls of active or inactive are those of the source. Unless noted, calls follow the shape of the dose curve; as a rule, active = well fitted curve in the direction sought with a large enough effect; inconclusive = small, poorly fitted or top-dose-only effect, or another doubt; inactive = no such curve, though single readings can be large; an effect the other way counts as inactive or inconclusive.

Key:
[1] = target: DNA repair nuclease/redox regulator APEX1 (Homo sapiens) (UniProt P27695); assay: qHTS Validation Assay for Inhibitors of the Human Apurinic/apyrimidinic Endonuclease 1 (APE1) (AID 1705;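 also: TAMRA fluorescence gain over two minutes as APE1 cuts a quenched THF abasic duplex; series mostly up to about 57 µM; % is scaled to controls: 0 for no effect and ±100 for the full control effect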)
In short: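 qHTS, 1536-well. APE1 + cpd 15 min RT → 50 nM TAMRA/BHQ-2 THF-abasic dsDNA substrate → kinetic fluorescence, 3 reads/60 s; delta(read3−read1) = reaction progress. No-enzyme buffer = negative control.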

[2] = Counterscreen for APE1 Inhibitors: Fluorescent Dye Displacement Validation Assay (AID 1707);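 also: plate controls were ThO with dsDNA and no compound for no effect and ThO without dsDNA for full effect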
In short: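 Reaction mixture of 250 nM Thiazole Orange and 50 nM double-stranded abasic-site DNA was dispensed, compounds were pin-transferred, and fluorescence was read at endpoint (480 nm ex, 540 nm em). Reduced fluorescence indicated dye displacement by DNA binding.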

[3] = target: Endonuclease 4 (Escherichia coli (strain K12)) (UniProt P0A6C1); assay: Counterscreen for APE1 Inhibitors: qHTS Validation Assay for Inhibitors of Endonuclease IV (AID 1708); also: % is scaled to controls: 0 for no effect and ±100 for the full control effect
In short: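 Conditions: 2 nM enzyme, 50 nM TAMRA/BHQ-2 substrate, pH 7.5 Tris buffer with 2 mM MgCl2, RT. Compound preincubation 15 min; readout three fluorescence reads 60 s apart, third-minus-first.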

[4] = qHTS for differential inhibitors of proliferation of Plasmodium falciparum line 7G8 (AID 1815);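 also: parasite growth measured after three days of incubation; plate controls were vehicle wells for no effect and reference inhibitor wells for full effect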
[5] = qHTS for differential inhibitors of proliferation of Plasmodium falciparum line 3D7 (AID 1876);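 also: parasite growth measured after three days of culture; 0% = vehicle wells and -100% = reference inhibitor wells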
[6] = qHTS for differential inhibitors of proliferation of Plasmodium falciparum line Dd2 (AID 1882); details: Potency: Plasmodium falciparum Dd2 proliferation inhibition;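 also: series mostly up to about 29 µM; plate controls were DMSO vehicle for no effect and 0.29 µM artemisinin for full effect; nearly all actives have a fitted effect of over 65% in size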
In short: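 SYBR Green DNA fluorescence (ex 485, em 535 nm) after overnight lysis quantifies parasite growth; compound exposure lasted 72 h at 37 C on infected red cells at 2.5% hematocrit, 0.3% parasitemia (final). Artemisinin 0.29 uM and vehicle wells define normalization.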

[7] = target: Ferritin light chain (Equus caballus) (UniProt P02791); assay: qHTS Validation Assay for Identification of Novel General Anesthetics (AID 2323); also: series mostly up to about 77 µM; % is scaled to controls: 0 for no effect and ±100 for the full control effect
In short: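 Fluorescence at 535 nm (excitation 380 nm) reported loss of 1-AMA binding to horse-spleen apoferritin (10 uM) in PBS with 50% saturated 1-aminoanthracene, after 10 min room-temperature incubation with compound; values from Hill fits of normalized response.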

[8] = target: ATP-dependent DNA helicase Q1 (Homo sapiens) (UniProt P46063); assay: qHTS Validation Assay for Inhibitors of RecQ-Like Dna Helicase 1 (RECQ1) (AID 2353);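 also: plate controls were DMSO vehicle for no effect and enzyme-free control for full effect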
In short: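 RECQ1T1 50 nM; forked duplex (20 bp + 30-nt ss tails) 200 nM, ATP 2 mM final; pH 8.0, 2 mM MgCl2, 2.5 ug/ml poly(dI-dC); 15 min compound preincubation; discontinuous kinetic read over 2 h at RT.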

[9] = target: RecQ-like DNA helicase BLM (Homo sapiens) (UniProt P54132); assay: qHTS Validation Assay for Inhibitors of Bloom's syndrome helicase (BLM) (AID 2364);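 also: plate controls were DMSO vehicle for no effect and enzyme-free control for full effect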
In short: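 50 nM BLM preincubated 15 min at room temperature with compound in pH 8.0 Tris buffer containing 2.5 ug/ml poly(dI-dC); started with 200 nM TAMRA/BHQ-2 forked duplex and 2 mM ATP (final). Unwinding read as TAMRA fluorescence increase, two reads 2 h apart.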

[10] = Validation screen for inhibitors of Lassa infection (AID 463096; calls by dose curve; also: % is scaled to controls: 0 for no effect and ±100 for the full control effect)
[11] = Quantitative high throughput screen for delayed death inhibitors of the malarial parasite plastid, 96 hour incubation (AID 488745); also: series mostly up to about 29 µM; % is scaled to controls: 0 for no effect and ±100 for the full control effect; nearly all actives have a fitted effect of over 70% in size
In short: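 Decreased firefly luciferase luminescence indicates inhibited growth of reporter-integrated P. falciparum after two generations (96 h, 37 C, 5% CO2). Infected erythrocytes at 0.1% parasitemia, 2% hematocrit, in Albumax-supplemented RPMI 1640.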

[12] = target: M-phase phosphoprotein 8 (Homo sapiens) (UniProt Q99549); assay: qHTS Validation Assay for Inhibitors for MPP8 Chromodomain Interactions with Methylated Histone Tails (AID 488949);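 also: 50 nM MPP8 with 50 nM peptide preformed then compounds added for 30 min; AlphaScreen signal from MPP8 chromodomain bound to biotinylated H3K9me3 peptide; top concentration of the series differs between compounds; % is scaled to controls: 0 for no effect and ±100 for the full control effect; nearly all actives have a fitted effect of over 55% in size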
In short: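 50 nM MPP8 + 50 nM b-H3K9me3 peptide, PBS pH 7.4/0.01% Tween-20, 30 min RT; + cpd 30 min RT; + AlphaScreen donor/Ni-chelate acceptor beads 10 ug/mL final, 30 min dark; luminescence read.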

[13] = target: Transient receptor potential cation channel subfamily V member 1 (Homo sapiens) (UniProt Q8NER1); assay: HTS Assay for Compounds that Act as Enhancers of the Vanilloid Receptor 1 (AID 488979); also: 0% is about no effect
In short: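 TRPV1 cells loaded with Fluo-8 calcium dye; compound added and Ca2+ signal (ex 480/em 520 nm) followed 3 min, then capsaicin at EC20 added and read 2 more min to detect enhancement.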

[14] = target: Thyrotropin receptor (Homo sapiens) (UniProt P16473); assay: qHTS Assay for Antagonists of the Thyroid Stimulating Hormone Receptor (AID 488980); also: series mostly up to about 58 µM; 0% is about no effect
In short: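 Readout is cAMP by HTRF competition between cellular cAMP and cAMP-d2 for a cryptate-labelled antibody. Antagonism was assessed in TSHR-transfected HEK293 cells stimulated with 4 nM TSH (EC80, final) in the presence of RO 20-1724.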

[15] = target: Thyrotropin-releasing hormone receptor (Homo sapiens) (UniProt P34981); assay: qHTS for Small Molecule Agonists and Allosteric Enhancers of Human TRH Receptor: Validation Screen for Agonists (AID 493127;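 active = calcium activation more than 3 SD above the typical response in the agonist read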;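 also: intracellular calcium rise by fluo-8 fluorescence before TRH EC20 addition; 0% is about no effect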); details: TRH receptor agonist cell assay; at 2 µM; stronger effect = higher value
In short: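 Compound-evoked intracellular calcium release in fluo-8-loaded TRHR cells, read kinetically on FDSS (Ex 480/Em 530, 1 s/cycle) after 23 nL pintool transfer. Agonist phase preceded 10 nM TRH EC20 addition.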

[16] = target: Galactokinase (Homo sapiens) (UniProt P51570); assay: qHTS Validation Assay for Inhibitors of Human Galactokinase (GALK) (AID 493189); also: 0% is about no effect
In short: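 5 nM GALK / 100 uM galactose / 35 uM ATP, 20 mM HEPES pH8.0, 5 mM MgCl2, 60 mM NaCl, 1 mM DTT, 0.01% BSA (final). RT 1 h; Kinase-Glo Plus luminescence.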

[17] = Validation screen for small molecules that induce DNA re-replication in SW480 colon adenocarcinoma cells (AID 504364); also: 0% is about no effect
In short: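 Image-based DNA content read-out: Hoechst stain 40 min, total nuclear fluorescence intensity (ex 405 nm, em 500-530 nm) after 48 h compound exposure of 250 SW480 cells/well at 37 C, 5% CO2, versus DMSO vehicle.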

[18] = target: Glucocorticoid receptor (Homo sapiens) (UniProt P04150); assay: qHTS assay for small molecule agonists of glucocorticoid receptor signaling (AID 588532; active = well fitted curve in the direction sought with a large enough effect in the signal ratio, with a control signal flat; the % refers to the signal ratio;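 also: 100% = dexamethasone at 0.1 µM and 0% = DMSO only wells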); details: HeLa MMTV-bla, beta-lactamase ratio, agonist, 18 h; stronger effect = higher value; percent of dexamethasone control, DMSO zero
In short: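 MMTV-bla HeLa beta-lactamase reporter cells in 1% charcoal/dextran FBS medium, compounds up to 92 uM for 18 h at 37 C, CCF4 readout; normalized to 0.1 uM dexamethasone (100%), EC50 and efficacy from Hill fits.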

[19] = target: Peroxisome proliferator-activated receptor delta (Homo sapiens) (UniProt Q03181); assay: qHTS assay for small molecule agonists of peroxisome proliferator-activated receptor delta signaling (AID 588534; calls by dose curve;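 also: 0% = DMSO basal wells and 100% = positive control agonist at 10 µM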)
In short: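 Agonist-mode beta-lactamase reporter readout (CCF4 dye, 2 h at RT) after 18 h at 37 °C exposure to a titration; Hill-equation fitting gave EC50 and maximal response.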

[20] = qHTS assay for small molecule antagonists of peroxisome proliferator-activated receptor delta signaling (AID 588535; active = well fitted inhibition curve with a large enough effect in the signal ratio, with a control signal flat, not every such curve was filed as active; the % refers to the signal ratio;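 as to max response: cells co-treated with a PPAR-delta agonist as stimulator during compound exposure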); details: HEK293T PPARd-UAS-bla, beta-lactamase FRET ratio, 18 h; 460 nm channel
In short: (§1)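 Fluorescence from CCF4-loaded GeneBLAzer PPAR-delta-UAS-bla HEK293T cells (2 hrs RT loading) quantified reporter inhibition after an 18 hr, 37 C compound exposure across a titration.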

[21] = target: Peroxisome proliferator-activated receptor delta (Homo sapiens) (UniProt Q03181); assay: as above
In short: as §1

[22] = target: Vitamin D3 receptor (Homo sapiens) (UniProt P11473); assay: qHTS assay for small molecule antagonists of vitamin D receptor signaling (AID 588541; calls by dose curve)
In short: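 VDR-UAS-bla HEK293T cells in 2% charcoal-stripped FBS were stimulated with 1-alpha,25-dihydroxyvitamin D3 (3 nM final) plus compound for 16 h at 37 C. The beta-lactamase CCF4 readout was normalized to 50 nM agonist and DMSO, and Hill fits gave IC50.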

[23] = target: Vitamin D3 receptor (Homo sapiens) (UniProt P11473); assay: qHTS assay for small molecule agonists of vitamin D receptor signaling (AID 588543; calls by dose curve;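 also: 0% = DMSO basal and 100% = reference agonist control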)
In short: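 Reporter cells (HEK293T, VDR-UAS-bla) were seeded in medium with 2% charcoal-stripped serum and incubated 5 h, then compounds in concentration series were added for 16 h at 37 °C. Stimulation was scaled between DMSO basal and 50 nM 1α,25-dihydroxyvitamin D3.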

[24] = target: Thyroid hormone receptor beta (Homo sapiens) (UniProt P10828); assay: qHTS assay for small molecule agonists of thyroid hormone receptor beta signaling (AID 588545; calls by dose curve)
In short: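 Agonist-mode beta-lactamase reporter assay, HEK 293 cells, 2% charcoal/dextran FBS; cells plated 4 hrs, compound 18 hrs at 37 C, CCF4 2 hrs RT. Normalized to 10 nM T3 (100%) and DMSO (0%); Hill fit gives EC50, efficacy.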

[25] = qHTS assay for small molecule antagonists of retinoid X receptor alpha signaling (AID 588546; active = well fitted inhibition curve with a large enough effect in the signal ratio, with a control signal flat, not every such curve was filed as active; the % refers to the signal ratio); details: HEK293T RXRa-UAS-bla, beta-lactamase ratio, antagonist mode; measured here: W530 green channel, cytotoxicity proxy
In short: (§2)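 Beta-lactamase reporter inhibition, read as CCF4 fluorescence ratio (ex 405, em 460/530 nm) after 2 h at RT. HEK293T UAS-bla cells, 2500/well, were stimulated with 9-cis-RA at 500 or 100 nM final alongside test compound for 18 h at 37 C.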

[26] = target: Retinoic acid receptor RXR-alpha (Homo sapiens) (UniProt P19793); assay: as above; details: HEK293T RXRa-UAS-bla, beta-lactamase ratio, antagonist mode
In short: as §2

[27] = target: Thyroid hormone receptor beta (Homo sapiens) (UniProt P10828); assay: qHTS assay for small molecule antagonists of thyroid hormone receptor beta signaling (AID 588547; active = well fitted inhibition curve with a large enough effect in the signal ratio, with a control signal flat, not every such curve was filed as active; the % refers to the signal ratio); details: TR-UAS-bla HEK293, beta-lactamase ratio, antagonist mode, 18 h
In short: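 TR-UAS-bla GripTite HEK293 cells in 2% charcoal/dextran FBS medium; compounds 0.59 nM to 92 uM with T3 at 0.4nM final, 18 h at 37 C. Beta-lactamase read by CCF4 fluorescence (460/530 nm); Hill fits gave IC50 and efficacy.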

[28] = qHTS assay for small molecule agonists of the antioxidant response element (ARE) signaling pathway (AID 651741; active = well fitted activation curve with a large enough effect in the signal ratio; the % refers to the signal ratio; also: potency is read from the fitted curve at half-maximal effect)
In short: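 Stably integrated ARE-beta-lactamase reporter HepG2 cells; 16 h compound incubation, 37 C; LiveBLAzer FRET substrate 2 h at room temperature; fluorescence intensity.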

[29] = qHTS assay for small molecule activators of the p53 signaling pathway (AID 651743; active = well fitted activation curve with a large enough effect in the signal ratio, not every such curve was filed as active; the % refers to the signal ratio; also: series mostly up to about 92 µM; % of control where 0% means no effect); details: HCT-116 p53RE-bla, beta-lactamase FRET ratio, 16 h; activation: stronger effect = higher value
In short: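 Following 16 hours of compound exposure at 37 C, HCT-116 cells bearing the p53RE-bla reporter were loaded with LiveBLAzer B/G FRET substrate for 2 hours at room temperature and fluorescence intensity was recorded.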

[30] = target: Peroxisome proliferator-activated receptor alpha (Homo sapiens) (UniProt Q07869); assay: qHTS assay for small molecule agonists of the peroxisome proliferator-activated receptor alpha (PPARalpha) signaling pathway (AID 651778); details: PathHunter PPARalpha complementation, chemiluminescence, 6 h; stronger effect = higher value; also: % of control where 0% means no effect
In short: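 Enzyme-fragment complementation assay in which ligand-bound PPARalpha translocates and forms an active enzyme that generates chemiluminescence. Cells were plated overnight, exposed to compound for 6 hr at 37 C, and then given detection reagent for 60 min at room temperature.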

[31] = qHTS assay for small molecule agonists of the antioxidant response element (ARE) signaling pathway measured by Nrf2-dependant transcriptional activity (AID 720636; active = well fitted curve in the direction sought with a large enough effect in the repeat runs; an effect the other way counts as inactive or inconclusive; also: % of control where 0% means no effect)
In short: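 ARE-luc HepG2 cells carrying an Nrf2-responsive luciferase reporter were plated in medium with 1% dialyzed FBS, left 6 hr at 37 C to attach, then exposed to compound for 16 hr. Luciferase luminescence was read after ONE-Glo addition.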

[32] = qHTS assay for cell viability of HEK293 cells (AID 743288); details: ATP luminescence (CellTiter-Glo), 18 h; max response: stronger effect = lower value; also: % is scaled to controls: 0 for no effect and ±100 for the full control effect; nearly all actives have a fitted effect of over 50% in size
In short: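 Viable-cell counts were inferred from luciferase-based ATP content in HEK293 cells seeded at 2,000/well, pre-incubated ≥5 h, then dosed with DMSO-solubilised compounds for 18 h at 37 C.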

[33] = qHTS assay for cell viability of the p53RE-bla HCT-116 cell line (AID 743292); also: % is scaled to controls: 0 for no effect and ±100 for the full control effect; nearly all actives have a fitted effect of over 55% in size
In short: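 CellSensor p53RE-bla HCT-116 cells, 4,000/well, preincubated 5 h at 37 C, then exposed to compounds in DMSO for 16 h at 37 C. Viability read as CellTiter-Glo luminescence (intracellular ATP) after 30 min at room temperature.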

[34] = target: Nuclear receptor subfamily 1 group I member 2 (Rattus norvegicus) (UniProt Q9R1A7); assay: qHTS assay for small molecule activators of the rat pregnane X receptor (rPXR) signaling pathway (AID 651751; call rule not given here; also: 0% is about no effect); details: rPXR reporter cells, luciferase (One-Glo), 24 h

Peroxisome proliferator-activated receptor delta (Homo sapiens), sequence (Q03181 whole entry, looked up): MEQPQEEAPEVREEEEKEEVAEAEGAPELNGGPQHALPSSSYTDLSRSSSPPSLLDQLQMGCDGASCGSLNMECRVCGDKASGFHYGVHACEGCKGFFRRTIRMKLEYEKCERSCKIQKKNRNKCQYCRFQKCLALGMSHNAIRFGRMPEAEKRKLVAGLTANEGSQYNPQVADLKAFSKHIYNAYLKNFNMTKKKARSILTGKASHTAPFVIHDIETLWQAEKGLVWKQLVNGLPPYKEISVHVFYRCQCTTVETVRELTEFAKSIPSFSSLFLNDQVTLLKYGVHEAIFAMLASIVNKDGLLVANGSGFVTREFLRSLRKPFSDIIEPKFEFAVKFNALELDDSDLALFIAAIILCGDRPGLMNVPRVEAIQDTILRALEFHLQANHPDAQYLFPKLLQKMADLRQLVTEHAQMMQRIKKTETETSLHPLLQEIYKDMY
Thyroid hormone receptor beta (Homo sapiens), sequence (P10828 whole entry, looked up): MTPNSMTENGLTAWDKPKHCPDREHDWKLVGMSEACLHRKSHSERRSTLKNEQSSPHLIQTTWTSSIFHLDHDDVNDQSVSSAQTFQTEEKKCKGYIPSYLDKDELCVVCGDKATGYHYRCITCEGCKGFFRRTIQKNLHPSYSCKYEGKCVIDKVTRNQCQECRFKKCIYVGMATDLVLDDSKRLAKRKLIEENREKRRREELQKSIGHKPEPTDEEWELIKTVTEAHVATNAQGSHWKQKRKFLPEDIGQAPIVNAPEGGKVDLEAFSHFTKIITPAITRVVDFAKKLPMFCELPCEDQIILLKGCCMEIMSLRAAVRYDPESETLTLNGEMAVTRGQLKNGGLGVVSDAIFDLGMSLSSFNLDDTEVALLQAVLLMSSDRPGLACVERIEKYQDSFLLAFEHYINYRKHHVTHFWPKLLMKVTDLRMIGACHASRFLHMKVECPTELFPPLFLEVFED
Vitamin D3 receptor (Homo sapiens), sequence (P11473 whole entry, looked up): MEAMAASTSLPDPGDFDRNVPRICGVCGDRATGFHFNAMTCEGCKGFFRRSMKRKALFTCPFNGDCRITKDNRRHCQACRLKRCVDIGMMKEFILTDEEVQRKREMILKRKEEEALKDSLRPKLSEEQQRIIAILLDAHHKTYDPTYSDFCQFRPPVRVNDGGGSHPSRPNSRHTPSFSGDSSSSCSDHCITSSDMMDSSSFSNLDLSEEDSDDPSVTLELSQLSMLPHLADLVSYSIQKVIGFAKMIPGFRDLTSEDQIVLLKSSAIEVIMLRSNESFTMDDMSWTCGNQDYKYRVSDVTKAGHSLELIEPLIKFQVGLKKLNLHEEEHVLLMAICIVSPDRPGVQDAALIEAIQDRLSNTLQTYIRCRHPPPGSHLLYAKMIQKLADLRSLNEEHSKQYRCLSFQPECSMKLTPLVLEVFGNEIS
DNA repair nuclease/redox regulator APEX1 (Homo sapiens), sequence (P27695 whole entry, looked up): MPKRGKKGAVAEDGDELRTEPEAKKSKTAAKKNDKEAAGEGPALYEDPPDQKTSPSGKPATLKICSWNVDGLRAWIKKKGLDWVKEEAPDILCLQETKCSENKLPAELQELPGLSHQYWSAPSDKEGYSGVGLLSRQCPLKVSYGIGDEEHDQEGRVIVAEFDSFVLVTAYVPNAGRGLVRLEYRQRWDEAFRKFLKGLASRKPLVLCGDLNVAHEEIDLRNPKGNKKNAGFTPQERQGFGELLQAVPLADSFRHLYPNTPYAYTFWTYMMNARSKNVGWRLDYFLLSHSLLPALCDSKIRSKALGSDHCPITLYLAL
Retinoic acid receptor RXR-alpha (Homo sapiens), sequence (P19793 whole entry, looked up): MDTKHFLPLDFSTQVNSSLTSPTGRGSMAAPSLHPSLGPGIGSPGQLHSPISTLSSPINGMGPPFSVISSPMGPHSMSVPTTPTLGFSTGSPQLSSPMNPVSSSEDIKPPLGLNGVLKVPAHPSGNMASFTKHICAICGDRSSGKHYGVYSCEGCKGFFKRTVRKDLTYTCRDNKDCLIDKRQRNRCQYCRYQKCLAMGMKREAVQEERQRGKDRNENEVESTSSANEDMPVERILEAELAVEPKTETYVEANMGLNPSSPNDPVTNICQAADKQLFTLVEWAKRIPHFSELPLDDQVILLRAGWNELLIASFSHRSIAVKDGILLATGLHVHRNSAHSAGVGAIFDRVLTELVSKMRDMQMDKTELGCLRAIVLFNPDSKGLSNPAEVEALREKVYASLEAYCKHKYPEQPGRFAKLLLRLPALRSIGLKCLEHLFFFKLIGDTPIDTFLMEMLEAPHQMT
Thyrotropin receptor (Homo sapiens), sequence (P16473 whole entry, looked up): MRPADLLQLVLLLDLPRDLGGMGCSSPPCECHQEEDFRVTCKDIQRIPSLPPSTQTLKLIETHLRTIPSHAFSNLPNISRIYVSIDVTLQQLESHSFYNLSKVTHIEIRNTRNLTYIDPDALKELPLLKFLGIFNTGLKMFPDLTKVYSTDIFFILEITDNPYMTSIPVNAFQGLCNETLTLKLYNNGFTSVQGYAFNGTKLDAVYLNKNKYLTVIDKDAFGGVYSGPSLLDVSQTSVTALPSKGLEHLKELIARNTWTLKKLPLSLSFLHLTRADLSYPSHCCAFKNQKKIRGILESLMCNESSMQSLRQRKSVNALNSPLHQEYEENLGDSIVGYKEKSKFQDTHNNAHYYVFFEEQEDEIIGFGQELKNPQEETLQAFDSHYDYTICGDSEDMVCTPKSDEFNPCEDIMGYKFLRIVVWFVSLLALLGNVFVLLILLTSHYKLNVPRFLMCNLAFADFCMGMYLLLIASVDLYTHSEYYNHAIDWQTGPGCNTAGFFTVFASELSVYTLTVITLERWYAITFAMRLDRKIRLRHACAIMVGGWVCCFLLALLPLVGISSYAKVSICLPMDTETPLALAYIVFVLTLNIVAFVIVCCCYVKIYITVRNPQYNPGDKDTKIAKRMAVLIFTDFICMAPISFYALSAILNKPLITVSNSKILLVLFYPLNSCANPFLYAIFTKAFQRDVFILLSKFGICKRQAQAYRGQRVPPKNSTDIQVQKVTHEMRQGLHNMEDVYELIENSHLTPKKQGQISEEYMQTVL
ATP-dependent DNA helicase Q1 (Homo sapiens), sequence (P46063 whole entry, looked up): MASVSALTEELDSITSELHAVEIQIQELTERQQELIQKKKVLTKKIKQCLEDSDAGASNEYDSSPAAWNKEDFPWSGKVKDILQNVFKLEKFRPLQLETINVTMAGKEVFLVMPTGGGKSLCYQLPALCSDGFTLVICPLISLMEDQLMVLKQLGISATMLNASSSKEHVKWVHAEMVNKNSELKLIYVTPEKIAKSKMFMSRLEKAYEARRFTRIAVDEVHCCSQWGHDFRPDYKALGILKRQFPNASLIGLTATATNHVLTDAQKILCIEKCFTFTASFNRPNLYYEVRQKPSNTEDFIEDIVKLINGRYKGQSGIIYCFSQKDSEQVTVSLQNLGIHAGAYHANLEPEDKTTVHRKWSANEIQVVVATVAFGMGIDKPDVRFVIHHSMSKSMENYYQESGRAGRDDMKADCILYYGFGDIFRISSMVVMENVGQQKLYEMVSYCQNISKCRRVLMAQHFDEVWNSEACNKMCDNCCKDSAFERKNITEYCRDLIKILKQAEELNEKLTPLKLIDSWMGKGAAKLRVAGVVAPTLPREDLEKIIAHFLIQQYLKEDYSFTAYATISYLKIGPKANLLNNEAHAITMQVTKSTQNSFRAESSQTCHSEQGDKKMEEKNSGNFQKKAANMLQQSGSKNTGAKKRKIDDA
Thyrotropin-releasing hormone receptor (Homo sapiens), sequence (P34981 whole entry, looked up): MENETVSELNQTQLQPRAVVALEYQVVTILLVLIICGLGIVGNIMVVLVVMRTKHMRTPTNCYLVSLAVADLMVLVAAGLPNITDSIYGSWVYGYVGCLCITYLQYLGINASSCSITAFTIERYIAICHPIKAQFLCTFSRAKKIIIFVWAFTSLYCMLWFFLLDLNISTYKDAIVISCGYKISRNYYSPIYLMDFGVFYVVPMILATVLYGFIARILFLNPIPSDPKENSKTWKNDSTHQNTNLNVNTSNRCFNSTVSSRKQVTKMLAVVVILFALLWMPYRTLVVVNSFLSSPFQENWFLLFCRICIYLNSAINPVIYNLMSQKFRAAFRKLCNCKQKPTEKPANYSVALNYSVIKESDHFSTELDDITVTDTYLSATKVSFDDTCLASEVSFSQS
Glucocorticoid receptor (Homo sapiens), sequence (P04150 whole entry, looked up): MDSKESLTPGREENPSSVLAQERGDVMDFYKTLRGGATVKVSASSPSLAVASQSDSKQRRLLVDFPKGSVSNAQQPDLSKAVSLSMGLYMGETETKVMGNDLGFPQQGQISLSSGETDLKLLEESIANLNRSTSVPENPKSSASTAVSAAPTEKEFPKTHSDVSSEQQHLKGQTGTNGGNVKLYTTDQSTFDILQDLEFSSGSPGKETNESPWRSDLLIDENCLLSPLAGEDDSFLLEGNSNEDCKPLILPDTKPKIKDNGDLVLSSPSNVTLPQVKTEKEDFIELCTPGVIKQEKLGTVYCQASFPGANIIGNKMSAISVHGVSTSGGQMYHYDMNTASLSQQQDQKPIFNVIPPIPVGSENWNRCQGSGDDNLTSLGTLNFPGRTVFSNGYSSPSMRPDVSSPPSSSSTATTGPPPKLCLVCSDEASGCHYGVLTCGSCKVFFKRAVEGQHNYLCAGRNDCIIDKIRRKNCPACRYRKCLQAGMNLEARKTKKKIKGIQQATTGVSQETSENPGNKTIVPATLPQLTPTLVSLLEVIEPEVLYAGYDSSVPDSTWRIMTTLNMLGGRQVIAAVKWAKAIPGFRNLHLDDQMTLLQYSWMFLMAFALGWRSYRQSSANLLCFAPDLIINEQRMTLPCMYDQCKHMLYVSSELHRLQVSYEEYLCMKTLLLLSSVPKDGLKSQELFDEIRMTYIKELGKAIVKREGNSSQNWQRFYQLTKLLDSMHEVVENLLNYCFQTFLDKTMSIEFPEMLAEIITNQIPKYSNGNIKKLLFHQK
Ferritin light chain (Equus caballus), sequence (P02791 2-175 limits assumed): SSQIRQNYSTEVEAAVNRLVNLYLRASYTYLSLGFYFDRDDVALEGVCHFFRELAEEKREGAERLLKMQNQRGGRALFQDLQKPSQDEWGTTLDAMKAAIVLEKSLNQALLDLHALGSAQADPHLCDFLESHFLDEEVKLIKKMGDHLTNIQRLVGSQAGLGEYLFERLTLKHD

O=C(O)C1C2CCC(O2)C1C(=O)O (centres undefined)
16.5%: max response [20]
inactive: Potency [1] | outcome [2] | Potency [3] | Potency [4] | Potency [5] | Potency [6] | Potency [7] | outcome [8] | outcome [9] | Potency [10] | Potency [11] | Potency [12] | outcome [13] | outcome [14] | activation [15] 1.38% | outcome [16] | outcome [17] | activation [18] -13.9% | outcome [19] | Potency [21] | outcome [22] | outcome [23] | outcome [24] | max response [26] -26.2% | activity change % (negative = inhibition) [27] -12% | activation [29] 4.04% | max response [30] -0.146% | outcome [31] | max response [32] -14.9% | Potency [33] | max response [34] 4.79%
active: Potency [28] 27.3 µM
-24.5%: max response [25]
